Results filed as inconclusive are left out. Activity calls are given as the source filed them. Calls come from the whole dose curve; as a rule, active = well fitted curve in the direction sought with a large enough effect; inconclusive = small, poorly fitted or top-dose-only effect, or another doubt; inactive = no such curve, though single readings can be large; an effect the other way counts as inactive or inconclusive.
Key:
[1] = Cellular Toxicity (caspase-3) Mesangial (AID 660); details: mesangial cells, normalized: DMSO 0%, 100 µM tamoxifen 100%; at 91.7 µM (top of the series);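 note: combined caspase 3 and 7 activity read by Caspase-Glo luminescence; cells exposed to compound for 16 h before the caspase read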
How it was run: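 Mesangial cells, 1000/well, 5 h settle at 37 °C; compound 16 h, 37 °C; Caspase-Glo 3/7 reagent 20 min RT; luminescence. Norm.: DMSO = 0%, tamoxifen 100 uM = 100%. AC50, Hill fit.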

[2] = Cellular Toxicity (caspase-3) SK-N-SH (AID 661);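 note: 0% = DMSO basal and 100% = 10 µM staurosporine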
How it was run: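 Human neuroblastoma SK-N-SH, 1500 cells/well, 5 hr pre-incubation, then compound 16 hr, 37 °C. Caspase-Glo 3/7 reagent, 1 hr RT, luminescence. Norm. to DMSO/10 uM staurosporine; Hill-fit AC50.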

[3] = Cellular Toxicity (caspase-3) H-4-II-E (AID 663); details: H-4-II-E rat hepatoma, scaled: DMSO 0%, 100 µM tamoxifen 100%; at 92.2 µM (top of the series)
How it was run: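 Apoptosis induction is scored as increased luminescence from caspase 3/7 substrate cleavage in rat hepatoma H-4-II-E cells exposed to compound for 16 hr. Activity is scaled between DMSO and 100 uM tamoxifen.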

[4] = Cellular Toxicity (caspase-3) Hek293 (AID 664); details: HEK293 caspase-3 activation, DMSO = 0%, 100 µM tamoxifen = 100%; at 92.2 µM (top of the series);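 note: cells exposed to compound for 16 h at 37 °C before readout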
How it was run: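 Cells plated, 5 hr at 37 °C; compounds added; 16 hr at 37 °C; Caspase-Glo 3/7 reagent, 20 min RT; luminescence read. Activation expressed relative to DMSO and 100 uM tamoxifen, AC50 by Hill model.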

[5] = Cellular Toxicity (caspase-3) NIH 3T3 (AID 666);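 note: 0% = DMSO basal and 100% = 100 µM tamoxifen stimulation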
How it was run: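 Luminescence from aminoluciferin released by caspase-3/7 cleavage of a peptide substrate served as read-out. Mouse fibroblast NIH 3T3 cells were exposed to compounds over a concentration range for 16 hours, and AC50 values came from standard Hill modelling.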

[6] = Cellular Toxicity (caspase-3) Renal Proximal Tubule (AID 667); details: Potency: caspase-3 activation;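 note: cells exposed to compound for 16 hours at 37 °C before detection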; note: potency is the fitted concentration of half-maximal effect;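 for caspase-3 activation: 0% = DMSO basal and 100% = 10 µM staurosporine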
How it was run: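 Luminescent caspase 3/7 signal from peptide-aminoluciferin cleavage measures apoptosis in freshly isolated rat kidney proximal tubule cells after 16 h compound exposure. Concentration-response data are normalized to DMSO and 10 uM staurosporine, and AC50 values come from Hill equation fits.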

[7] = Cell Viability - LYMP2-001 (AID 921);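 note: 0% = DMSO only and full inhibition = tetraoctylammonium bromide control wells; nearly all actives have a fitted effect of over 70% in size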
How it was run: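 CellTiter-Glo luminescence (intracellular ATP) after 24 hr compound exposure at 37 C, 2500 lymphoblastoid cells/well in complete medium. AC50 fitted with standard Hill equation; tetraoctylammonium bromide positive control.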

[8] = MultiTox-Fluor Cytotoxicity Assay - LYMP1-001 - Dead Cells (AID 946)
How it was run: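 In this qHTS, 15 uM tetraoctylammonium bromide defined 100% and DMSO defined basal activity. Lymphoblastoid cells (LYMP1-001, 2500 per well) received compound for 16 hr at 37 C before a fluorogenic dead-cell substrate readout at 485/520 nm.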

[9] = MultiTox-Fluor Cytotoxicity Assay - LYMP1-001 - Live Cells (AID 947);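 note: 0% = DMSO only and full inhibition = tetraoctylammonium bromide control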
[10] = Cell Viability - LYMP1-002 - Assay at 16 hr (AID 948);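 note: 0% = DMSO alone and full effect = 92 µM tetraoctylammonium bromide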
How it was run: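 LYMP1-002 human lymphoblastoid cells, 2500/well; 5 hr 37 C; cpd 16 hr 37 C; CellTiter-Glo 30 min RT; luminescence (ATP). Concentration-response, Hill-fit AC50. Pos ctrl tetraoctylammonium bromide.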

[11] = MultiTox-Fluor Cytotoxicity Assay - LYMP1-002 - Live Cells (AID 955); note: % is set by controls: 0 for no effect and ±100 for the full control effect
How it was run: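 Read-out is live-cell protease activity (cell-permeant GF-AFC substrate, fluorescence Ex/Em=405/510), where a decrease indicates acute toxicity. Human lymphoblastoid cells were treated 16 hours at 37 C in a concentration series, and AC50 values came from standard Hill modelling.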

[12] = MultiTox-Fluor Cytotoxicity Assay - LYMP1-002 - Dead Cells (AID 960); note: nearly all actives have a fitted effect of over 60% in size
How it was run: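 LYMP1-002 cells 2500/well; 5 hr 37 C pre-incubation; compound 16 hr 37 C; MultiTox-Fluor reagent 60 min RT; dead-cell fluor Ex/Em 485/520. Norm. to DMSO (0%) vs 15 uM tetraoctylammonium bromide (100%); Hill AC50.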

[13] = MultiTox-Fluor Cytotoxicity Assay - LYMP1-003 - Dead Cells (AID 961); note: nearly all actives have a fitted effect of over 70% in size; note: potency is the fitted concentration of half-maximal effect
How it was run: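 Acute toxicity is scored as increased dead-cell protease activity in human lymphoblastoid LYMP1-003 cells after 16 h compound exposure in complete culture medium. Activity is normalized to DMSO basal and 15 uM tetraoctylammonium bromide as full response.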

[14] = MultiTox-Fluor Cytotoxicity Assay - LYMP1-003 - Live Cells (AID 962);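 note: cells exposed to compound for 16 hours at 37 °C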; note: potency is the fitted concentration of half-maximal effect
How it was run: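 qHTS, 1536-well; 2500 cells/well LYMP1-003; 5 hr 37 C settle; cpd 16 hr 37 C; MultiTox-Fluor reagent 60 min RT; live-cell protease fluor. 405/510; Hill-fit AC50; tetraoctylammonium bromide pos. ctrl.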

[15] = Cell Viability - LYMP1-003 - Assay at 24 hr (AID 963); note: potency is the fitted concentration of half-maximal effect
How it was run: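 Cells seeded at 2500/well, 5 hr at 37 C; compounds added; 24 hr at 37 C; CellTiter-Glo added, 30 min room temperature; luminescence read. Decrease in ATP taken as cytotoxicity, AC50 from Hill modelling.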

[16] = Cell Viability - LYMP1-003 - Assay at 40 hr (AID 964); note: nearly all actives have a fitted effect of over 60% in size; note: potency is the fitted concentration of half-maximal effect
How it was run: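 Cells were seeded at 2500 per well and incubated 5 hr at 37 C. Compounds were added across a concentration series and left 40 hr at 37 C. CellTiter-Glo was added for 30 min at room temperature before luminescence reading.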

[17] = Cell Viability - LYMP2-003 (AID 965);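 note: cells exposed to compounds for 24 h before reading; nearly all actives have a fitted effect of over 50% in size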; note: potency is the fitted concentration of half-maximal effect
How it was run: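 CellTiter-Glo luminescence (cellular ATP) after 24 h compound exposure at 37 C in complete medium; 2500 cells/well, 5 h settling beforehand. Concentration-response fitted to standard Hill equation for AC50. Tetraoctylammonium bromide served as positive control.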

[18] = Cell Viability - LYMP2-004 (AID 966);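 note: plate controls were DMSO only for no effect and tetraoctylammonium bromide control for full effect; nearly all actives have a fitted effect of over 65% in size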
How it was run: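 Cells seeded 2500/well, rested 5 hr at 37 C, dosed across a concentration series, incubated 24 hr at 37 C, then CellTiter-Glo added for 30 min at room temperature and luminescence read. Hill fitting gave AC50.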

[19] = molecular target: Cytochrome P450 3A4 (Homo sapiens) (UniProt P08684); assay: qHTS Assay for Inhibitors and Substrates of Cytochrome P450 3A4 (AID 884); note: % is set by controls: 0 for no effect and ±100 for the full control effect; nearly all actives have a fitted effect of over 50% in size
How it was run: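 20 nM human CYP3A4 with 25 uM Luciferin-PPXE (at KM) in 200 mM KPO4, preincubated 10 min with compound; NADPH regeneration started a 60 min RT reaction. Luciferin detected by luminescence, normalized to 57 uM ketoconazole as full inhibition.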

[20] = Cellular Toxicity (caspase-3) N2a (AID 665);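 note: compound exposure lasted 16 h at 37 °C before readout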
How it was run: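 N2a cells, 1500/well, 5 h settle at 37 °C; cpd 16 h, 37 °C; Caspase-Glo 3/7, 1 h RT; luminescence. Norm: DMSO = 0, 10 uM staurosporine = 100%. AC50, Hill fit.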

Sequence of Cytochrome P450 3A4 (Homo sapiens) (P08684 whole entry, looked up): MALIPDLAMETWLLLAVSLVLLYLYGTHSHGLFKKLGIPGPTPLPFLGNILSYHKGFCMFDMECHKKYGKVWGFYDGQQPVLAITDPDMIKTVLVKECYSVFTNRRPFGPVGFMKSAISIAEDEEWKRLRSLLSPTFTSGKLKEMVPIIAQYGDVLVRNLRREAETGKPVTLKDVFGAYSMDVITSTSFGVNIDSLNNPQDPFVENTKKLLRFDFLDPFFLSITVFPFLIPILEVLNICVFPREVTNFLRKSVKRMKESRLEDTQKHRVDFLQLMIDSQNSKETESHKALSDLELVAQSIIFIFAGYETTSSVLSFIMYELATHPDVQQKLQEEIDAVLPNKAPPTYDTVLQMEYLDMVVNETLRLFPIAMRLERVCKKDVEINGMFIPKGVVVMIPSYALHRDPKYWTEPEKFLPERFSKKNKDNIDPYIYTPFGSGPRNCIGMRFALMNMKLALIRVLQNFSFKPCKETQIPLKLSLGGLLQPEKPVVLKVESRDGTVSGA

Cc1ccc2oc(=O)ccc2c1
inactive: caspase-3 activation [1] -0.888% | outcome [2] | caspase-3 activation [3] 1.34% | caspase-3 activation [4] -2.33% | outcome [5] | Potency [6] | Potency [7] | outcome [8] | outcome [9] | outcome [10] | outcome [11] | outcome [12] | Potency [13] | Potency [14] | Potency [15] | Potency [16] | Potency [17] | Potency [18]

Cc1ccc2ccccc2c1[N+](=O)[O-]
inactive: caspase-3 activation [1] 0.0968% | outcome [2] | caspase-3 activation [3] -1.44% | caspase-3 activation [4] -2.81% | outcome [5] | Potency [6] | Potency [19] | outcome [8] | outcome [10] | outcome [11] | outcome [12] | Potency [13] | Potency [14] | Potency [15] | Potency [16] | Potency [17] | Potency [18]

Cc1cccc(Br)c1
inactive: caspase-3 activation [1] -0.167% | outcome [2] | caspase-3 activation [3] 0.836% | caspase-3 activation [4] -1.49% | outcome [5] | Potency [6] | Potency [19] | Potency [7] | outcome [8] | outcome [9] | outcome [10] | outcome [11] | Potency [13] | Potency [14] | Potency [15] | Potency [16] | Potency [17] | Potency [18]

CC(=C/C=C/C(C)=C/C=C/C=C(C)/C=C/C=C(C)/C=C/C(=O)O)/C=C/C(=O)O
inactive: caspase-3 activation [1] -0.768% | outcome [2] | caspase-3 activation [3] 0.467% | caspase-3 activation [4] -1.17% | outcome [5] | Potency [6] | Potency [19] | Potency [7] | outcome [8] | outcome [9] | outcome [10] | outcome [11] | outcome [12] | Potency [14] | Potency [15] | Potency [16] | Potency [17] | Potency [18]

CC1=C(/C=C/C(C)=C/C=C/C(C)=C\C=O)C(C)(C)CCC1
active: caspase-3 activation [1] 90.3% | caspase-3 activation [3] 113% | Potency [6] 31.6 µM | Potency [13] 31.6 µM | Potency [14] 50.1 µM | Potency [15] 63.1 µM | Potency [16] 50.1 µM | Potency [17] 39.8 µM

CCOCCO
inactive: caspase-3 activation [1] -0.559% | outcome [2] | caspase-3 activation [3] -0.494% | caspase-3 activation [4] -0.913% | outcome [5] | Potency [6] | Potency [19] | outcome [8] | outcome [10] | outcome [11] | outcome [12] | Potency [13] | Potency [14] | Potency [15] | Potency [16] | Potency [17] | Potency [18]

COc1ccc(N)c(OC)c1
inactive: caspase-3 activation [1] 0.311% | outcome [2] | caspase-3 activation [3] 1.91% | caspase-3 activation [4] -1.28% | Potency [6] | Potency [7] | outcome [8] | outcome [9] | outcome [10] | outcome [11] | outcome [12] | Potency [13] | Potency [14] | Potency [15] | Potency [16] | Potency [17] | Potency [18]

CCCC(C)CO (stereo unspecified)
inactive: caspase-3 activation [1] 0.885% | outcome [2] | caspase-3 activation [3] 1.09% | caspase-3 activation [4] 1.12% | outcome [5] | Potency [6] | Potency [19] | outcome [8] | outcome [9] | outcome [10] | outcome [11] | outcome [12] | Potency [13] | Potency [14] | Potency [15] | Potency [16] | Potency [17] | Potency [18]

C(=C/c1ccccc1)/c1ccccc1
inactive: caspase-3 activation [1] 0.853% | outcome [2] | caspase-3 activation [3] 0.852% | caspase-3 activation [4] 5.17% | outcome [5] | Potency [6] | Potency [19] | Potency [7] | outcome [8] | outcome [9] | outcome [10] | outcome [11] | outcome [12] | Potency [13] | Potency [14] | Potency [15] | Potency [16] | Potency [17] | Potency [18]

CC(=O)CCc1ccccc1
inactive: caspase-3 activation [1] -0.0155% | outcome [2] | caspase-3 activation [4] 0.352% | outcome [20] | outcome [5] | Potency [19] | outcome [8] | outcome [10] | outcome [11] | outcome [12] | Potency [13] | Potency [14] | Potency [15] | Potency [16] | Potency [17]

O=C(O)c1cccc(Cl)c1Cl
inactive: caspase-3 activation [1] 0.259% | outcome [2] | caspase-3 activation [3] -0.64% | caspase-3 activation [4] -1.27% | outcome [5] | Potency [6] | Potency [19] | Potency [7] | outcome [8] | outcome [10] | outcome [11] | outcome [12] | Potency [13] | Potency [14] | Potency [15] | Potency [16] | Potency [17] | Potency [18]

O=C1OC(=O)c2cc([N+](=O)[O-])ccc21
inactive: caspase-3 activation [1] -0.00553% | outcome [2] | caspase-3 activation [3] -0.24% | caspase-3 activation [4] -0.39% | outcome [5] | Potency [6] | Potency [19] | Potency [7] | outcome [8] | outcome [9] | outcome [10] | outcome [11] | outcome [12] | Potency [14] | Potency [15] | Potency [16] | Potency [17] | Potency [18]

— PubChem BioAssay (NCATS)
